BAZ2B block: inhibitors of human BAZ2B bromodomain | Q9UIF8 | Potency, µM (highest dose often 114 µM), inactives show top-dose activity change, negative = inhibition, hits mostly inhibitors | 4.4% of 360,000 active | AID 504333 | AlphaScreen BAZ2B-H3K14Ac peptide displacement; further: on the % scale 0 is the no-effect control and ±100 the full control effect; nearly all actives have a fitted effect of over 60% in size
Target sequence (Q9UIF8 whole entry, looked up): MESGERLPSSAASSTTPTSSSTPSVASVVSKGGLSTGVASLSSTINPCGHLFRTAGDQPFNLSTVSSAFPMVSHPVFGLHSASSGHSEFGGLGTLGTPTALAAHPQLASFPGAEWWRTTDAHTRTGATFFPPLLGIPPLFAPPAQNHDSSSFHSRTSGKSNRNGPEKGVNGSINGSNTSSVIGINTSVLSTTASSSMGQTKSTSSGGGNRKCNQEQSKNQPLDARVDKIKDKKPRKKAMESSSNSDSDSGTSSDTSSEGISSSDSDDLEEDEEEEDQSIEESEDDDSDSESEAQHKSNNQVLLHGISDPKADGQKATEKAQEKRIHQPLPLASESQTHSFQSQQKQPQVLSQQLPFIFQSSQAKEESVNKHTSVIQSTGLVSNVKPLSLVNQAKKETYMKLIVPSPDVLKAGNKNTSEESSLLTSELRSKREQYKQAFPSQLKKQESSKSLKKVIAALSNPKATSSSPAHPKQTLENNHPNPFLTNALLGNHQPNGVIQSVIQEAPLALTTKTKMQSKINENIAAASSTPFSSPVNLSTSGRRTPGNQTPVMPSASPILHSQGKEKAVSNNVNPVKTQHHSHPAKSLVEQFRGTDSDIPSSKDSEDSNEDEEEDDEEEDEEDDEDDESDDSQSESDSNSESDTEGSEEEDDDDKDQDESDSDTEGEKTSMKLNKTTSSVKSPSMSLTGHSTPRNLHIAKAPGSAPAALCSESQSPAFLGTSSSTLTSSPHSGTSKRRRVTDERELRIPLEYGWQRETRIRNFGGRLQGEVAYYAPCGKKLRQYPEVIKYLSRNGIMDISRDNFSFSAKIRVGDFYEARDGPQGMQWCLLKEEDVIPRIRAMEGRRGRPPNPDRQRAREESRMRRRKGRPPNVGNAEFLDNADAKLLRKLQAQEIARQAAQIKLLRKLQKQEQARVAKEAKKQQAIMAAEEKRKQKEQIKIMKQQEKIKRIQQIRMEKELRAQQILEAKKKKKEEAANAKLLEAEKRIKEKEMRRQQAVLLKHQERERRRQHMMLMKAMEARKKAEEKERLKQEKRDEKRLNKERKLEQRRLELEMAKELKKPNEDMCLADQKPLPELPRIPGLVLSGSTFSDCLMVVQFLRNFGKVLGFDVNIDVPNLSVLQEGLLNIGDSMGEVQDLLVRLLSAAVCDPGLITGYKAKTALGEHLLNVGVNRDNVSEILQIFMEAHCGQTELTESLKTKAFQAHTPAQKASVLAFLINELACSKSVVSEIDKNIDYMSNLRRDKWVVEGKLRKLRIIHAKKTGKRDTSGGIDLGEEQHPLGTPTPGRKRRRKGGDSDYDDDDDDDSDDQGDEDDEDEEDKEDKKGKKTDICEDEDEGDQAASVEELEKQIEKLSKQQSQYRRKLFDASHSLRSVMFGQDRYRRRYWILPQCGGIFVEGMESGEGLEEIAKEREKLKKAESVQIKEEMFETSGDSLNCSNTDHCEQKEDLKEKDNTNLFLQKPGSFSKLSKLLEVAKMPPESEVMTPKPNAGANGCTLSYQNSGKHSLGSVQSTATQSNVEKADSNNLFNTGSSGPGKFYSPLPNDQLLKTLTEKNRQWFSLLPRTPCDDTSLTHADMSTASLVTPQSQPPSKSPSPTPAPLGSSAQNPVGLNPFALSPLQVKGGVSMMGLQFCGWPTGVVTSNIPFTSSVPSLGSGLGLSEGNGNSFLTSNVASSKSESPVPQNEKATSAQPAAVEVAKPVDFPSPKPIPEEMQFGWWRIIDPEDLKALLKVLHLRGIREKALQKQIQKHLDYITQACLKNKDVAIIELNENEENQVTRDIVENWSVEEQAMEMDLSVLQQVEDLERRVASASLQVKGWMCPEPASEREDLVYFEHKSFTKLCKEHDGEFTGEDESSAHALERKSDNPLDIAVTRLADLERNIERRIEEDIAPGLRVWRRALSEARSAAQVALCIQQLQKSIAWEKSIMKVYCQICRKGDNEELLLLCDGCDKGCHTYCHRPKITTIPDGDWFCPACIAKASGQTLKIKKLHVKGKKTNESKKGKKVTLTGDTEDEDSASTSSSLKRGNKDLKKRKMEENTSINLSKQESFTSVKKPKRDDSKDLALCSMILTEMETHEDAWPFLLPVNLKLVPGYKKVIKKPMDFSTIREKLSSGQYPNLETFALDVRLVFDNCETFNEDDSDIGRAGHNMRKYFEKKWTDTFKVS
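Protein-peptide AlphaScreen: BAZ2B 50 nM, b-H3K14Ac 50 nM, 1x PBS pH 7.4 + 0.01% Tween-20. Preincubation 30 min RT; cpd 30 min RT (top 110 uM); beads 20 min RT, light-protected.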
G9a block: inhibitors of human histone lysine methyltransferase G9a | Q96KQ7 | G9a H3K9 monomethylation, AlphaScreen, 2 h | Potency, µM (doses to about 102 µM), for the others: top-dose activity, negative = inhibition, actives largely listed as inhibitors | 8.8% of 350,000 active; further: on the % scale 0 is the no-effect control and ±100 the full control effect; nearly all actives have a fitted effect of over 75% in size
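Compounds were preincubated with 20 nM G9a for 15 min, after which biotinylated H3K9 peptide (500 nM) and SAM (20 uM) started a 2 h room-temperature reaction. Monomethylated product was quantified by antibody-based AlphaScreen chemiluminescence.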
HP1b chromo inh: blocks HP1-beta chromodomain binding to methylated histone tails | AlphaScreen HP1-beta / biotin-H3K9me3 peptide binding | Potency, µM (top dose mostly 114 µM), without a hit: at the top dose activity change, negative = inhibition, actives largely listed as inhibitors | 0.56% of 390,000 active; further: nearly all actives have a fitted effect of over 70% in size
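HP1-beta protein (50 nM final) preincubated 30 min at room temperature with biotinylated H3(1-18)K9me3 peptide (50 nM) in PBS pH 7.4, 0.01% Tween-20, then compound added for 30 min. AlphaScreen streptavidin donor/nickel chelate acceptor beads (10 ug/mL final), 30 min dark, luminescence read.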
JMJD2A Tudor: blocks the human JMJD2A Tudor domain | O75164 | AlphaScreen JMJD2A-Tudor / H3K4me3 peptide binding | Potency, µM (top dose mostly 114 µM), inactives show top-dose activity change, negative = inhibition, hits mostly inhibitors | 4.4% of 390,000 active; further: on the % scale 0 is the no-effect control and ±100 the full control effect; nearly all actives have a fitted effect of over 50% in size
GLS inhibitor: inhibitors of human glutaminase (GLS); O94925; GLS enzymatic activity, qHTS titration; Potency, µM (top dose mostly 45.5 µM), inactives show at the highest dose activity change, negative = inhibition, usual class: inhibitors; 0.21% of 410,000 active; AID 624170; further: on the % scale 0 is the no-effect control and ±100 the full control effect
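Coupled fluorescence readout: glutamate oxidase/HRP/Amplex Red detect glutamate formed by hKGA from L-glutamine (1 mM solution added). Buffer 45 mM KH2PO4 pH 8.2, 0.02% Tween-20; reads at t0 and 30 min RT.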
An asterisk follows results filed as active; ? = inconclusive; nt = no result given; ! = a repeat was not active; [ ] = another dose, or the depositor's remark. Most compounds without a hit are left out; they make up all but 10% or so of the library. The call rests on the fitted dose curve; in most records, active means well fitted curve in the direction sought with a large enough effect; inconclusive means small, poorly fitted or top-dose-only effect, or another doubt; inactive means no such curve, though single readings can be large; an effect the other way counts as inactive or inconclusive. Potency means the concentration at half of the fitted maximal effect.

SMILES	BAZ2B block	G9a block	HP1b chromo inh	JMJD2A Tudor	GLS inhibitor
Cc1ccc(C(=O)NNC(=O)CCCN2C(=O)/C(=C/c3ccccc3Cl)SC2=S)cc1	-5%	18%[59 µM]	3%	-12%	-6%
CCN(CC)CCNC(=O)C1CCN(c2cc(C)nc3c(-c4ccc(Cl)cc4)c(C)nn23)CC1	-3%	-25%[59 µM]	29%	-6%	9%
COc1ccc(NC(=O)c2cc(-c3ccccc3Cl)no2)cc1	-2%	6%	26%	-2%	23%
Cc1cccc(CS(=O)(=O)c2nnc([C@H](Cc3ccccc3)NC(=O)OC(C)(C)C)o2)c1	4%	10µM*	67%	-4%	-6%
Nc1ccc(N=Nc2ccc(O)cc2)c(N)n1	nt	nt	?	?	21%
C=CCNC(=O)Nc1ccc(Cl)cn1	2%	10%	31%	-1%	2%
Cc1ccc(SCC(Cc2ccccc2)N2CCN(CCc3ccccc3)CCC2=O)cc1 (stereo not given)	nt	nt	1%	?	nt
O=C(/C=C/c1ccccc1)NCc1ccco1	-15%	?	16%	-20%	-4%
COCCNc1nnc(SCC(=O)N(C)c2c(N)n(Cc3ccccc3)c(=O)[nH]c2=O)s1	-1%	22µM*	24%	-10%	-7%
CCn1c(C)c(C)c2cc(C(=O)NCCCN3CCOCC3)ccc21	-33%	nt	6%	?	2%
CNCCC(Oc1ccccc1C)c1ccccc1 (stereo not given)	nt	21µM*!	nt	nt	-7%
Cc1occc1-c1nnc(SCC(=O)NCC2CCCO2)n1C (stereo not given)	-3%	-10%[59 µM]	-6%	56µM*	13%
Cc1ccc(S(=O)(=O)N2CCC(C(=O)NN3CCCCC3)CC2)cc1	-5%	22%[12.7 µM]	45%	-4%	9%
COC(=O)c1cc(C)sc1NC(=O)C1CC=CCC1C(=O)O (stereo not given)	-33%	-37%	33%	-14%	5%
CCOc1ccc(N2C(=O)CC(Sc3ccccc3C(=O)O)C2=O)c([N+](=O)[O-])c1 (stereo not given)	63µM*	1.4µM*	2%	?	4%
CCCn1c2ccccc2c2nnc(SCCN3CCOCC3)nc21	-20%	?	37%	-24%	3%
COc1ccc(NS(=O)(=O)c2ccc(C(=O)N3CCCCCC3)cc2)cc1	nt	nt	30%[57 µM]	-8%	15%
CCc1ccc(C(=O)NNc2cc(Cl)ccc2Cl)cc1	-8%	-3%	62%	-25%	-2%
O=C(O)c1cc(-c2ccco2)nn1-c1cccc(Cl)c1	50µM*	18µM*	-7%	56µM*	22%
Nc1c(C(=O)N2CCOCC2)sc(=S)n1-c1ccccc1	-9%	2.2µM*	-43%	?	-3%
O=C(CSc1nnc(-c2cccnc2)o1)Nc1cccc(Cl)c1	-8%	45µM*	29%	-8%	2%
O=C(CSc1nc2ccccc2c(=O)[nH]1)N1CCN(S(=O)(=O)c2ccccc2)CC1	-18%	12%[12.7 µM]	6%	-17%	-1%
COc1ccccc1C(=O)NCc1ccco1	-11%	nt	23%	-16%	-5%
CCCCNC(=O)c1ccc2nc(-c3ccco3)c(-c3ccco3)nc2c1	50µM*	7.9µM*	?	25µM*	-1%
CCOc1ccc2c(c1)[C@@H]1C=CC[C@@H]1[C@H](c1ccccc1Cl)N2	28µM*	11µM*	?	45µM*	-21%
SMILES	BAZ2B block	G9a block	HP1b chromo inh	JMJD2A Tudor	GLS inhibitor
CCOC(=O)N1CCN(C(c2ccc(Cl)cc2)c2sc3nc(C)nn3c2O)CC1 (stereo not given)	18%	11%[59 µM]	18%	-16%	11%
CCOC(=O)/C(=C/C=C1\Sc2cc(C)c(C)cc2N1CC)C(C)=O	40µM*	-20%	16%	-21%	1%
c1ccc(N/N=C(\Cc2nc3ccccc3[nH]2)c2ccccc2)cc1	?	1.4µM*	-18%	?	8%
CCCCCCCCN1[C@@H](CC(=O)OCC)c2cc(C(F)(F)F)ccc2S1(=O)=O	nt	nt	124%	74%	1%
Cc1ccc(NNC(=O)C(=O)N2CCCCC2)cc1	0%	-28%[59 µM]	15%	-10%	29%
CC(C)OCCCNC(=O)[C@H]1N2C(=O)c3ccccc3C2SC1(C)C (stereo not given in full)	-12%	-9%	35%	-3%	-1%
COc1cccc(OC)c1OCCCN1CCC(Cc2ccccc2)CC1	-35%	25µM*	?	20µM*	12%
CC(/C=N/NC(=O)c1cc(-c2ccncc2)nc2ccccc12)=C\c1ccco1	-8%	?	?	?	-1%
N#Cc1nc(-c2ccco2)oc1N1CCc2ccccc2C1	25µM*	?	?	?	14%
CC(C)(C)c1ccc(C2Sc3ccccc3NC3=C2C(=O)c2ccccc23)cc1 (stereo not given)	8.9µM*	10µM*	?	25µM*	-9%
O=C(Nc1ccc(C2=NCCN2)cc1)c1ccc(Cl)c(C(=O)Nc2ccc(C3=NCCN3)cc2)c1	-23%	18µM*	nt	nt	nt
C[C@@H]1O[C@@H](O[C@@H]2[C@@H](O)[C@H](OCCc3ccc(O)c(O)c3)O[C@H](CO)[C@H]2OC(=O)/C=C/c2ccc(O)c(O)c2)[C@H](O)[C@H](O)[C@H]1O	nt	nt	?	18µM*	?
CN(C)CCOCCP(=O)(c1ccccc1)c1ccccc1	12%	22%	10%	-23%	-19%
O=C1CCc2nc3ccccc3c(=O)n2N1	56µM*	-50%[12.7 µM]	27%	?	4%
Cc1cc(NC(=O)Cn2nnc(-c3ccccc3N)n2)no1	-8%	5%[59 µM]	4%	-25%	1%
CC(=O)/C(=N/Nc1cccc(C)c1)N1CCOCC1	?	0.63µM*	6%	89µM*	11%
CN(C)CCCN(C(=O)CCS(=O)(=O)c1ccccc1)c1nc2cc3c(cc2s1)OCO3	-11%	nt	35%	-21%	-7%
COc1ccc(CCC(C)NCc2ccccc2OC)cc1 (stereo not given)	-16%	3%	48%	-23%	-1%
CCN(CC)CCNS(=O)(=O)c1ccc2[nH]cc(C(=O)O)c(=O)c2c1	?	?	-13%	56µM*	-19%
CC(=O)Nc1ccc(S(=O)(=O)NNC(=S)NCc2ccco2)cc1	-23%	32µM*	43%	?	28%
CC1=C(C(=O)NCc2ccccn2)C2(CCC(C)CC2)OC1=O (stereo not given)	79µM*	10µM*	16%	28µM*	0%
